SMILES strings stand for the structures. This is part of a sample that, as a whole, favours compounds with a hit. Of some 83,000 tested, about 20% had one in any assay.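 Percent growth is the endpoint: 0 to 100 indicates growth inhibition (40 means 60% inhibition), 0 means no net growth, and negative values indicate cell death.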 Unmarked numbers belong to inactive results. Activity calls are given as the source filed them. How the source made its calls: active means growth percent below 10; inactive means the rest.

Some test systems named below: SK-MEL-2 melanoma; EKVX NSCLC; SN12C renal; UO-31 renal; TK-10 renal; ACHN renal; CAKI-1 renal; A498 renal; CCRF-CEM leukemia; MOLT-4 leukemia; RPMI-8226 leukemia; OVCAR-8 ovarian; OVCAR-4 ovarian; SK-OV-3 ovarian; IGROV1 ovarian; OVCAR-3 ovarian; HS 578T breast; NCI/ADR-RES ovarian; OVCAR-5 ovarian.
Common to all, as to test: NCI-60 one-dose screen, 48 h (100 = growth as untreated, 0 = no growth, -100 = all killed)
Holding throughout (conditions): 10 µM unless noted

As for `COc1cc2nc(Cl)nc(Nc3ccc(S(=O)(=O)Nc4nccs4)cc3)c2cc1OC`, the growth was 102% with SK-MEL-2 melanoma; 93.9% in the assay on EKVX NSCLC; 95.7% in the assay on SN12C renal; 85.4% in the assay on UO-31 renal; 119% in the assay with TK-10 renal; 88.2% in the assay on ACHN renal. Besides, the growth in the assay with CAKI-1 renal is 88.2%; in the assay with A498 renal it was 136%; with CCRF-CEM leukemia it was 117%; with MOLT-4 leukemia, 99.3%; in the assay with RPMI-8226 leukemia, 107%; with OVCAR-8 ovarian, 97.3%. Further, the growth in the assay on OVCAR-4 ovarian is 103%; with SK-OV-3 ovarian, 101%; in the assay with IGROV1 ovarian, 107%; in the assay on OVCAR-3 ovarian, 116%; in the assay on HS 578T breast it was 99.5%; in the assay with NCI/ADR-RES ovarian it was 104%.
`NC(N)=Nc1nc2ccccc2n2c1nc1ccccc12`: the growth was 70.3% in the assay on SK-MEL-2 melanoma; 36.3% with EKVX NSCLC; 28.3% in the assay on SN12C renal; 34.3% in the assay with UO-31 renal; 46.2% with TK-10 renal; 11.7% with ACHN renal. Moreover, the growth was 23.2% in the assay with CAKI-1 renal; 52.5% in the assay with A498 renal; 25.7% with CCRF-CEM leukemia; 7.99% (active) in the assay with MOLT-4 leukemia; 25.5% in the assay on OVCAR-8 ovarian; 54.3% in the assay with OVCAR-5 ovarian. The growth was 36% in the assay with OVCAR-4 ovarian; 32.9% in the assay on SK-OV-3 ovarian; 20.3% in the assay on IGROV1 ovarian; 43.3% in the assay on OVCAR-3 ovarian; 43.8% with HS 578T breast; 63.1% in the assay with NCI/ADR-RES ovarian.
Consider `O=C1NC(=Nc2ccc(Cl)cc2)S/C1=C\c1cn(-c2ccccc2)nc1-c1ccccc1`, for which the growth with SK-MEL-2 melanoma is 103%; with EKVX NSCLC, 85.3%; in the assay with SN12C renal, 79.3%; with UO-31 renal, 87.2%; in the assay on TK-10 renal it was 60.9%; with ACHN renal it was 91.9%. Also, the growth in the assay on CAKI-1 renal was 94.7%; in the assay with A498 renal, 79.7%; in the assay on CCRF-CEM leukemia it was 60.6%; in the assay on MOLT-4 leukemia it was 81.7%; in the assay with RPMI-8226 leukemia, 83.3%; in the assay on OVCAR-8 ovarian, 75.1%. The growth with OVCAR-4 ovarian is 0.154% (active); in the assay with SK-OV-3 ovarian it was 104%; with IGROV1 ovarian, 79.7%; with HS 578T breast, 71%; in the assay on NCI/ADR-RES ovarian, 91.6%.
Consider `Cc1c(C(=O)OC(=NC2CCCCC2)NC2CCCCC2)sc2c1c(=O)nc1c(C#N)n[nH]n12`, for which the growth with SK-MEL-2 melanoma is 93.6%; in the assay with EKVX NSCLC, 109%; with SN12C renal, 117%; in the assay on UO-31 renal it was 79.6%; in the assay with TK-10 renal it was 117%; in the assay with ACHN renal, 106%. For the same compound, the growth was 101% in the assay on CAKI-1 renal; 119% with A498 renal; 300% in the assay on CCRF-CEM leukemia; 99.7% with MOLT-4 leukemia; 104% in the assay on OVCAR-8 ovarian; 75.8% with OVCAR-5 ovarian. Further, the growth was 105% with OVCAR-4 ovarian; 106% in the assay with SK-OV-3 ovarian; 84.6% in the assay on IGROV1 ovarian; 105% in the assay on OVCAR-3 ovarian; 104% in the assay with HS 578T breast; 106% with NCI/ADR-RES ovarian.
`OC(c1cccc(-n2ccc(C(F)(F)F)n2)c1)c1cnccc1NC1CCCCCC1` (stereo unspecified): the growth in the assay on SK-MEL-2 melanoma is 27.1%; in the assay with EKVX NSCLC, 72.6%; in the assay on SN12C renal, 47.8%; in the assay on UO-31 renal it was 41.5%; in the assay on TK-10 renal it was 86.7%; in the assay with ACHN renal, -32.2% (active). For the same compound, the growth with CAKI-1 renal is 66.5%; with A498 renal, 60.4%; with CCRF-CEM leukemia it was 8.54% (active); with MOLT-4 leukemia, -14.2% (active); in the assay on RPMI-8226 leukemia, -33.4% (active); in the assay with OVCAR-8 ovarian, 6.25% (active). Besides, the growth with OVCAR-4 ovarian is 40.8%; in the assay with IGROV1 ovarian, 38.5%; in the assay on OVCAR-3 ovarian, 52.4%; in the assay on HS 578T breast, 49.8%; in the assay with NCI/ADR-RES ovarian it was 30%.
Turning to `O=C(CSc1nnc(-c2ccc(NC(=O)c3cccnc3)cc2)o1)N[C@@H](Cc1ccc(O)cc1)C(=O)O`, the growth is 99.8% in the assay on SK-MEL-2 melanoma; 110% in the assay on EKVX NSCLC; 94.4% with SN12C renal; 85.1% in the assay with UO-31 renal; 106% in the assay with TK-10 renal; 98.6% in the assay on ACHN renal. Also, the growth in the assay on CAKI-1 renal is 92.4%; with A498 renal it was 117%; in the assay on CCRF-CEM leukemia, 96.6%; with MOLT-4 leukemia it was 99.8%; in the assay on OVCAR-8 ovarian, 99.8%; in the assay with OVCAR-5 ovarian, 106%. Further, the growth with OVCAR-4 ovarian is 120%; with SK-OV-3 ovarian, 101%; in the assay on IGROV1 ovarian, 102%; in the assay on OVCAR-3 ovarian, 120%; with HS 578T breast, 96.9%; in the assay on NCI/ADR-RES ovarian, 104%.
With `COc1ccc(-c2nc(SCCC(C)C)nc(N/N=C\c3ccccc3O)c2C#N)cc1`, the growth was 103% with SK-MEL-2 melanoma; 101% in the assay with EKVX NSCLC; 81.2% with SN12C renal; 86.7% in the assay with UO-31 renal; 101% in the assay on TK-10 renal; 73.5% in the assay with ACHN renal. Further, the growth was 73.9% with CAKI-1 renal; 95.8% with A498 renal; 66.3% in the assay on CCRF-CEM leukemia; 90.2% with MOLT-4 leukemia; 75.4% with OVCAR-8 ovarian; 99.7% in the assay with OVCAR-5 ovarian. Besides, the growth is 4.04% (active) in the assay with OVCAR-4 ovarian; 87.6% with SK-OV-3 ovarian; 86.7% with IGROV1 ovarian; 78.8% in the assay on OVCAR-3 ovarian; 63.2% in the assay with HS 578T breast; 84.2% with NCI/ADR-RES ovarian.
In the case of `C(=N\Nc1ncc(-c2cc3cc4c(cc3o2)OCO4)s1)/c1ccco1`, the growth in the assay on SK-MEL-2 melanoma is 90.8%; in the assay on EKVX NSCLC, 59.3%; in the assay with SN12C renal it was 38.9%; in the assay on UO-31 renal, -43.4% (active); with TK-10 renal, 50.7%; with ACHN renal it was 11.1%. Further, the growth is 9.09% (active) in the assay with CAKI-1 renal; 71.1% in the assay on A498 renal; 17.5% with CCRF-CEM leukemia; 9.91% (active) in the assay with MOLT-4 leukemia; 30.9% with RPMI-8226 leukemia; 23.7% with OVCAR-8 ovarian. In addition, the growth in the assay with OVCAR-5 ovarian is 58%; with IGROV1 ovarian it was 30.2%; with OVCAR-3 ovarian it was 8.65% (active); in the assay with HS 578T breast, 70.6%; with NCI/ADR-RES ovarian, 34.7%.
